# Bioassay records as filed in PubChem.
# An excerpt weighted towards active compounds, which were near 8.8% of everything screened.
# HT1080 IDH1KD tx = HT-1080 IDH1 knockdown cell toxicity (counter line). Potency, µM (top dose mostly 46.1 µM), hits mostly cytotoxic. AID 686971. HT-1080 IDH1 knockdown viability, ATP luminescence, 48 h. 360,000 compounds, 2% hits
#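 Luminescent ATP read-out (CellTiter-Glo, 10 min at room temperature) after 48 h compound exposure at 37 °C gave viability of IDH1-knockdown HT-1080 cells. Activity was normalised to DMSO and cell-free wells, then fitted as concentration-response curves.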
# KB-3-1 tox = kills parental KB-3-1 adenocarcinoma cells | KB-3-1 viability, CellTiter-Glo ATP luminescence, 72 h | Potency, µM (titrated, usually from 46.1 µM), most hits filed as cytotoxic | 400,000 compounds, 1.4% hits | AID 1347075; further: nearly all actives have a fitted effect of over 60% in size
#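 Using CellTiter-Glo luminescence, growth of non-resistant KB-3-1 adenocarcinoma cells is assessed 72 h after pin-tool compound addition at 37 °C. Normalized responses across the concentration series yield fitted curves.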
# HT1080NT lethal = kills 2HG-producing HT-1080-NT fibrosarcoma cells; AID 686970; HT-1080-NT fibrosarcoma viability, CellTiter-Glo ATP luminescence, 48 h; Potency, µM (titrated, usually from 46.1 µM), usual class: cytotoxic; 360,000 compounds, 1.6% hits;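 further: NT is the 2HG producing partner of a matched IDH1 knockdown line; nearly all actives have a fitted effect of over 55% in size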
#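 Compounds were tested in concentration-response format on HT-1080-NT cells for 48 hours at 37 degrees C. Cell viability came from CellTiter-Glo luminescence; curves were classified by r2, response magnitude and activity.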
# KB-V1 MDR tox = KB-V1 MDR subline cytotoxicity. KB-V1 MDR cells viability, CellTiter-Glo, 72 h. Potency, µM (highest dose often 46.1 µM), usual class: cytotoxic. 400,000 compounds, 3.4% hits. AID 1347076; further: nearly all actives have a fitted effect of over 60% in size
#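 qHTS viability screen in drug-selected KB-V1 MDR cells: 72 h compound treatment at 37 degrees C, ATP luminescence end point.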
# IL1B secr inh = inhibitors of inflammasome signaling (IL-1 beta secretion) | 360,000 compounds, 4.7% hits | activity change, % at 57.5 µM | AID 743279 | THP-1 LPS/ATP IL-1B secretion, AlphaLISA, 16 h; hits give low values; in the data active means activity change below about -50%; inconclusive means mostly about -30% to -49%
#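 Secreted IL-1B measured by AlphaLISA bead assay after 16 h compound exposure of THP-1 cells; compounds (final up to 57.5 uM) added 1 h before LPS (250 ng/mL) and ATP (1.25 mM) stimulation; lower signal means less secretion.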
# A number is an active result; – = inactive; ? = inconclusive; · = no result given; ! = a repeat was not active. Unless noted, the call rests on the fitted dose curve; in most records, active means well fitted curve in the direction sought with a large enough effect; inconclusive means small, poorly fitted or top-dose-only effect, or another doubt; inactive means no such curve, though single readings can be large; an effect the other way counts as inactive or inconclusive.
SMILES,HT1080 IDH1KD tx,KB-3-1 tox,HT1080NT lethal,KB-V1 MDR tox,IL1B secr inh
COc1ccc(S(=O)(=O)NCCc2sc(-c3ccccc3)nc2C)cc1OC,·,–,·,?,·
Cc1c(C(=O)NCc2cccnc2)oc2ccc(S(=O)(=O)N3CCCCCC3)cc12,–,?,–,5.17µM,–
COc1ccc(Cc2nc(C(=O)Nc3ccccc3)cs2)cc1,–,–,?,–,-53.6
O=C1/C(=N\S(=O)(=O)c2cccs2)C([n+]2ccc(CCCc3ccccc3)cc2)=C([O-])c2ccccc21,?,–,–,?,–
CC(=O)NCCc1c[nH]c2ccc(O)cc12,–,–,–,–,–
O=C(CN1C(=O)CSc2ccc(S(=O)(=O)N3CCCC3)cc21)NCc1ccc(F)cc1Cl,·,–,·,–,·
FC(F)(F)c1cccc(Cn2nnnc2-c2ccc(Cl)cc2)c1,–,?,–,15µM,–
CCc1ccc(NC(=O)c2sc3ncnc(N(C)C4CCCCC4)c3c2C)cc1,·,–,·,–,·
CN(C)CCCNc1cc(C(C)(C)C)nc2c(-c3ccc(Cl)cc3)cnn12,12µM,–,18µM,?,-105
CC(=O)N1CC(c2ccccc2)C(c2ccc(Cl)cc2)=N1 (stereo not drawn),–,–,–,14.6µM,–
Cc1nn(C)c(C)c1/C=C/C(=O)c1ccc(Cl)cc1Cl,–,?,–,?,-67.7
CC(=O)Nc1ccc(S(=O)(=O)N2CCCC2)cc1,–,–,–,–,–
COc1ccc(C(=O)Oc2c(CN3CCOCC3)cc(Cl)c3cccnc23)cc1,?,10.3µM,20.6µM,?,–
COc1ccccc1CNC(=O)C(CC(C)C)N1Cc2ccccc2C1=O (stereo not drawn),·,–,·,–,·
COc1cc(C(=O)Nc2cc(-c3ccccc3)[nH]n2)cc(OC)c1OC,?,?,?,18µM,–
CCN(CC)CCOC(=O)/C=C/c1ccccc1,–,–,–,–,–
Cc1ccc(C(=O)NC(=S)N(C)C2CCCCC2)cc1,–,–,–,–,?
Cc1[nH][nH]c(=O)c1C(c1c(C)[nH][nH]c1=O)c1cn(Cc2ccc(Cl)c(Cl)c2)c2ccccc12,?,23µM,–,13µM,-98
O=C(Nc1cccc(Cl)c1)N1CCN2C(=O)c3ccccc3C12c1ccccc1 (stereo not drawn),?,?,?,–,-58
COc1ccc(C(=O)Nc2c(Cl)cc(Cl)cc2C(=O)NCc2ccco2)cc1,–,–,–,7.3µM,–
CCOC(=O)c1cccc(NC(=O)CCS(=O)(=O)c2cccs2)c1,–,–,–,20.6µM,–
COc1ccc(OC)c(CCNC(=O)CS(=O)(=O)Cc2nc(-c3ccc(C)cc3)oc2C)c1,–,–,–,?,–
CCn1c(NC(=O)c2ccc(C)cc2)c2ccccc2nc1=O,–,–,–,12µM,?
FC(F)(F)c1nnc2c(Sc3ccccc3)nc3ccccc3n12,?,11.6µM,?,?,?
CCc1cnc(Nc2nc(C(N)Cc3ccc(F)cc3)cs2)nc1 (stereo not drawn),23µM,?,?,?,-62
SMILES,HT1080 IDH1KD tx,KB-3-1 tox,HT1080NT lethal,KB-V1 MDR tox,IL1B secr inh
COc1ccc(CNc2ncnc3cc(Cl)ccc23)cc1OC,–,?,–,20.6µM,–
COc1cccc(Nc2nc(C(N)c3ccccc3Cl)cs2)n1 (stereo not drawn),?,–,?,–,?
COc1ccc(OC)c(NC(=O)CN2CCC(NC(=O)c3ccccc3C)CC2)c1,–,–,–,–,–
CC(C)N1CCc2c(sc(NC(=O)c3ccco3)c2C(N)=O)C1,–,–,–,–,?
O=C1C(C2=NC(C(=O)O)C3C(=O)N(c4ccccc4)C(=O)C23)=C(O)c2ccccc21 (stereo not drawn),–,–,–,–,–
Cc1ccc(S(=O)(=O)CCSc2nc(C)cc(C)c2C#N)cc1,?,–,?,?,–
NC(=O)[C@H]1CC2(CC(c3cccc(NC(=O)[C@H]4CCC(=O)N4)c3)=NO2)CN1C(=O)c1cc([N+](=O)[O-])cc([N+](=O)[O-])c1 (stereo partly drawn),–,–,–,–,–
CCOC(=O)COc1cc(N2C(=O)CSCC2=O)c(Cl)cc1Cl,–,–,–,–,-99
CCN1C(=O)C(=O)N(CC(=O)Nc2cccc(C(F)(F)F)c2)C1=O,–,–,–,–,–
COc1ccccc1N1CCN(/N=C/c2cc(OC)c(OC)c(OC)c2)CC1,–,–,–,15µM,–
O=C(NCCc1c[nH]c2ccccc12)c1ccc(Br)o1,–,–,–,?,–
CCCCOC(=O)c1ccc(N/C(=N\S(=O)(=O)c2ccccc2)c2ccccc2)cc1,?,–,?,–,-54
Cc1cc2c(n1-c1ccc(Cl)cc1)CC(C)(C)CC2=O,–,–,–,13µM,–
Cc1ccc(-c2csc(NC(=O)c3ccc([N+](=O)[O-])o3)n2)cc1,–,?,–,–,-105.7
COc1ccc(CCC(=O)N2CCN(c3ccccc3)CC2)cc1OC,–,–,–,?,–
CCn1c(C)c(C)c2cc(C(=O)NC3CCCCCC3)ccc21,–,?,–,–,–
COC(=O)c1c(NC(=O)C(C)C)sc2c1C(C(=O)OC)CC2 (stereo not drawn),–,?,–,13µM,–
COc1ccc(F)cc1-c1cc(NC=O)c2ncc(-c3cccc(C(F)(F)F)c3)n2c1,5.2µM,23µM,?,?,–
Nc1n[nH]c(N)c1N=Nc1ccc(F)cc1,–,–,–,?,–
N#Cc1csc(CCNC(=O)c2ccccc2)n1,–,–,–,–,–
O=C(Nc1ccc(F)c(Cl)c1)C1Cc2c(-c3ccc(Cl)cc3)ccnc2O1 (stereo not drawn),?,?,?,?,–
COc1cc(NC(=S)N2CCN(S(=O)(=O)c3ccccc3)CC2)cc(OC)c1,–,–,–,–,–
Cc1cccc(NC(=O)c2ccc(OCC3CCCO3)cc2)c1C (stereo not drawn),–,–,–,21µM,–
COc1ccc(-c2nc(C)c(CCNS(=O)(=O)c3cc(Cl)ccc3Cl)s2)cc1,·,14.6µM,·,20.6µM,·
CC(C)c1nc(SCC(=O)Nc2ccc(N(C)C)cc2)c2ccccc2n1,?,?,–,?,–
SMILES,HT1080 IDH1KD tx,KB-3-1 tox,HT1080NT lethal,KB-V1 MDR tox,IL1B secr inh
Cc1ccc(N(CC(=O)N2CCCCCC2)S(=O)(=O)c2ccccc2)cc1,–,–,–,?,–
C/C=C/COC(=O)C1=C(C)NC(=O)NC1c1ccc2c(c1)OCO2 (stereo not drawn),–,–,–,–,–
COc1ccc(C2=Nn3c(nnc3-c3ccccc3F)SC2)cc1OC1CCCC1,·,8.2µM,·,?,·
Cc1cccc(C)c1NC(=O)Cn1nnc(C(=O)Nc2c(C)cccc2C)c1N,·,–,·,–,·
Cc1cc(Br)ccc1NC(=O)CCNS(=O)(=O)c1cccc2nonc12,·,–,·,–,·
COc1ccccc1C=NN=Cc1ccccc1OC,–,–,–,–,–
